Compounds without any hit were thinned out: in the full panel of roughly 83,000, 20% have a hit.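 Negative percent growth values reflect cell death: -40 means 40% of the cells present at the start died, and -100 means all died.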 Values without a mark were called inactive. Activity calls are given as the source filed them. The calls were made as follows: active = growth percent below 10; inactive = the rest.
Each molecule was assayed on CCRF-CEM leukemia (assay: NCI-60 one-dose screen, 48 h (100 = growth as untreated, 0 = no growth, -100 = all killed)). Conditions: 10 µM unless noted.

Structure (SMILES)	growth
COc1ccccc1/C=C/C1=C(C)CCC(c2ccccc2OC)C1C (stereo not given)	-9.01% (active)
COc1cc(OCc2cccc(-c3ccc4c(c3)OCCO4)c2C)cc(OC)c1C=O	59.1%
COc1ccccc1-c1nc2ccc3[nH]ncc3c2c2c1CCCC2	66.6%
CC(=O)OCCOc1cc(Cl)c(Cl)cc1Cl	-63.4% (active)
CC1(C)CC(=O)C2=C(C1)OC(C(=O)c1ccccc1)C2c1cccc(Oc2ccccc2)c1 (stereo not given)	34.5%
CC1OC(C(=O)N2CCN(CCO)CC2)CC1COC1CCCCC1 (stereo not given)	106% [50 µM]
COc1ccccc1NC(=O)n1c(=O)cc(C)c2ccc(O)cc21	107%
COc1ccc2c(c1)C(c1c[nH]c3ccccc13)(c1c[nH]c3ccccc13)CCO2	36.7%
CC(C)(C)n1cc(-c2ccnc(NCCNS(=O)(=O)c3cccc4ccccc34)c2)c(-c2cccc(O)c2)n1	60.1%
COc1cc(C2=Nc3c(N)nc(N)nc3NC(c3cccc(Nc4ccnc5cc(C(F)(F)F)ccc45)c3)C2)cc(OC)c1OC (stereo not given)	51.7%
Nc1nc(=O)n([C@H]2CC=C(CO)O2)cc1F	103%
CS(=O)(=O)c1ccc(/C(=N/NC(N)=S)c2ccc(F)cc2)cc1	92.9%
O=c1n(C2OC(CO)C(O)C2O)ccc2nccn12 (stereo not given)	99.5%
Cc1c(N2CCCCC2)[nH]c2ccccc12	55.1%
O=C1CCc2c(sc3[nH]c(=S)n(-c4cc(C(F)(F)F)cc(C(F)(F)F)c4)c(=O)c23)C1	1.71% (active)
Nc1nc(N)c2c(n1)NC(c1ccc3c(c1)OCO3)CC(c1cccc(Nc3ccncc3)c1)=N2 (stereo not given)	70%
CCCCCCCC/C=C\CCCCCCCCOc1ccc(CC(=O)NCC[N+]2(C)CCCC2)cc1	29.5%
Cn1cc(-c2csc(-c3cn(CCO)c4ccc(F)cc34)n2)c2cccnc21	44.4%
CCOC(=O)C1=CCC(n2cc(F)c(=O)[nH]c2=O)O1 (stereo not given)	97.4%
CC1(C)CC[C@]2(CO)CC[C@]3(C)C(=CC[C@@H]4[C@@]5(C)CCNCC(C)(C)[C@@H]5CC[C@]43C)[C@@H]2C1	73.8%

Structure (SMILES)	growth
O=C(CN1C(=O)NC2NC(=O)NC21)N/N=C/c1cccc([N+](=O)[O-])c1 (stereo not given)	106%
[2H]C([2H])([2H])Oc1ccc(/C=C/C(=O)/C=C(O)/C=C/c2ccc(OC([2H])([2H])[2H])c(OC([2H])([2H])[2H])c2)cc1OC([2H])([2H])[2H]	22.3%
Cc1nn(C)c2ncnc(Nc3ccccc3Br)c12	93.3%
COc1cc(NC(=O)c2cncnc2Nc2ccc3c(ccn3Cc3cccc(F)c3)c2)cc(OC)c1	26.4%
C=C1CC[C@@H]2[C@](C)(COC(C)=O)[C@H](OC(C)=O)CC[C@@]2(C)[C@@H]1CC(Nc1ccc(S(=O)(=O)Nc2nccc(C)n2)cc1)C1=CCOC1=O (stereo not given in full)	-19.2% (active)
Cc1nc2c(c(-c3ccccc3)n1)Cc1c(ccc3ccccc13)O2	96.5%
CCCc1cc(CCC)n2nc(N)nc2n1	93.1%
Clc1ccc(C2=Nn3c(nnc3-c3cc(Cl)cc(Cl)c3Cl)SC2)cc1	36.1%
CCN(CC)CCN1C(=O)c2c(c(C)c3c(oc4cc(OC)ccc43)c2C)C1=O	-10.9% (active)
O=C1c2cccnc2C(=O)c2c1c(C(=O)OCCCN1CCOCC1)c1ccccn21	-5.87% (active)
CCCCN(CCC#N)C(N)=O	96.7%
O=C(OCC(O)(CO)C(=O)NC12CC3CC(CC(C3)C1)C2)c1ccc(Cl)cc1 (stereo not given)	87.8%
CC1(C)C2=C(C(=O)N1Cc1ccccc1)C(c1ccco1)N(C(=O)C1CCC1)CCN2 (stereo not given)	105%
CN1CC(c2ccccc2)C(C(=O)c2ccc(Br)cc2)C12C(=O)Nc1ccccc12 (stereo not given)	102%
Nc1ncc(-c2ccc3ncnc(N4CCc5cc(F)c(Cl)cc54)c3c2)cn1	22%
CCCCCN(CCCCC)CC(O)c1c(Cl)ccc2ccccc12 (stereo not given)	67.2%
CNC(=O)c1cc(Oc2ccc3nc(NC(=O)NC(C)C)sc3c2)ccn1	64.4%
Nc1ccc(Cl)c2c(=O)c3ccccc3[nH]c12	100%
CNC(=O)c1cc(Oc2cccc3nc(NC(=O)Nc4ccc(F)cc4F)ccc23)ccn1	49.7%
N#Cc1c(-c2ccc(F)cc2)cc(-c2cccc(Cl)c2)[nH]c1=O	71.9%

— PubChem BioAssay (NCI)
